Compound activity (PubChem BioAssay)
Shown are actives, neighbours in structure and some others; about 9.2% of the full set was active somewhere.
LMNA splice mod – changes lamin A minigene splicing in HeLa cells; HeLa LMNA splicing GFP/RFP minigene ratio, 48 h; Potency, µM (top dose mostly 46.1 µM), for inactives: top-dose ratio change, negative = inhibition, usual class: inhibitors; hit rate 0.01% among 200,000; AID 1487; active means well fitted inhibition curve with a large enough effect in the signal ratio, with a control signal flat, not every such curve was filed as active; inconclusive means small, poorly fitted or top-dose-only effect, or effect the other way, or a change in a side signal; the % refers to the signal ratio; further: on the % scale 0 is the no-effect control and ±100 the full control effect
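S3 HeLa stable clones carrying a lamin A-EGFP splicing minigene plus DsRed2 were seeded at 600 cells/well in Opti-MEM with 2% FBS, pin-dosed and incubated 48 h at 37°C. Acumen cytometry (488 nm) gave the GFP/RFP total-intensity ratio.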
HPGD inh – HPGD (human) dehydrogenase inhibition | P15428 | hit rate 4.3% among 150,000 | Potency, µM, for the others: top-dose activity change, negative = inhibition, hits mostly inhibitors | purified HPGD, NADH fluorescence kinetic, PGE2 substrate | AID 894; further: on the % scale 0 is the no-effect control and ±100 the full control effect
Target sequence (P15428 whole entry, looked up): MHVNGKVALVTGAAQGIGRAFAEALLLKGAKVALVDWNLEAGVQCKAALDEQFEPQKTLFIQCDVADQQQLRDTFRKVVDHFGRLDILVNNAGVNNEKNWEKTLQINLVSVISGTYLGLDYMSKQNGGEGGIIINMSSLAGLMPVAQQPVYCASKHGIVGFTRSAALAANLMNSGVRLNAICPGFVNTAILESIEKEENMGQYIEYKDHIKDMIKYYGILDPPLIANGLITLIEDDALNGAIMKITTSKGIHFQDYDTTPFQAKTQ
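NADH formation kinetics: reaction with 30 uM PGE2 and 1 mM NAD+ (final), 20 nM enzyme, Tris-HCl pH 8 with Tween 20, after 15 min compound preincubation at room temperature. Fluorescence change, last versus first of five reads.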
ALDH1A1 inh – ALDH1A1 (human) enzyme inhibition | P00352 | Purified ALDH1A1, NADH fluorescence, propionaldehyde substrate | Potency, µM (top dose mostly 75.3 µM), for inactives: at the top dose activity, negative = inhibition, most hits filed as inhibitors | hit rate 7.3% among 220,000;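 further: plate controls were no enzyme wells and a reference inhibitor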
HttQ103 aggreg – reduces HttQ103-GFP aggregates in PC12 cells | PC12 HttQ103-GFP aggregates, Acumen cytometry, 40 h | Potency, µM (titrated, usually from 46.1 µM), for the others: at the top dose activity change, negative = inhibition, actives largely listed as inhibitors | hit rate 1.1% among 220,000 | AID 1688; active means well fitted curve in the direction sought with a large enough effect; inconclusive means small, poorly fitted or top-dose-only effect, or another doubt; inactive means no such curve, though single readings can be large; an effect the other way counts as inactive or inconclusive; further: on the % scale 0 is the no-effect control and ±100 the full control effect; nearly all actives have a fitted effect of over 60% in size
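Multiplexed with ATP-based cell death, this channel scores GFP aggregates in PC12 cells expressing inducible HTTex1-Q103-GFP. Induction used 100 nM tebufenozide; compounds were tested in concentration series.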
HTT ATP protect – protects HTT-Q103 PC12 cells, measured by ATP; PC12 HTT-Q103 induced, cytoprotection, ATP luminescence, 40 h; Potency, µM (titrated, usually from 56.4 µM), for the others: cytoprotection (ATP increase), most hits filed as activators; hit rate 0.14% among 230,000; AID 1471; active means well fitted curve in the direction sought with a large enough effect; inconclusive means small, poorly fitted or top-dose-only effect, or another doubt; inactive means no such curve, though single readings can be large; an effect the other way counts as inactive or inconclusive; further: % of control where 0% means no effect; nearly all actives have a fitted effect of over 45% in size
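Huntington model: PC12 line, ecdysone-inducible HTTQ103 exon1–GFP, tebufenozide 100 nM. Test articles in a dose series. Endpoint luminescence from cellular ATP.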
KDM4E inh – JMJD2E (human) inhibition; B2RXH2; JMJD2E catalytic domain, FDH-coupled NADH fluorescence (FDH is formaldehyde dehydrogenase); Potency, µM (doses to about 57.1 µM), inactives show at the highest dose activity change, negative = inhibition, usual class: inhibitors; hit rate 1.6% among 230,000; AID 2147;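 further: 0% = wells with enzyme and -100% = buffer wells without enzyme; nearly all actives have a fitted effect of over 50% in size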
Target sequence (B2RXH2 1-337 limits assumed): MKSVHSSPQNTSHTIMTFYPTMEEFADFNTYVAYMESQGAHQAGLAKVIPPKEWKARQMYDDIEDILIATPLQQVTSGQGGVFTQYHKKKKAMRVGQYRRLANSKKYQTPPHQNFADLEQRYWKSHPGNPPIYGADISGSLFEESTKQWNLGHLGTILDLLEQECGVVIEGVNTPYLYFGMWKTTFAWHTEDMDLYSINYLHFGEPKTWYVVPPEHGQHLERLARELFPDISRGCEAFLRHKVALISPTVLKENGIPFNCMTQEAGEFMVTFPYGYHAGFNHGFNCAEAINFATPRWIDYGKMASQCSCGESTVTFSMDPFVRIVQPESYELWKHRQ
* hit, by the source's call; ! = not confirmed by another sample; [ ] = dose if it differs, or a comment. Unless noted, the call rests on the fitted dose curve; in most records, active means well fitted inhibition curve with a large enough effect (not every such curve was filed as active); inconclusive means small, poorly fitted or top-dose-only effect, or another doubt; inactive means no such curve, though single readings can be large or run the other way. Potency means the concentration at half of the fitted maximal effect.

`COCCN(C(=O)Cc1cccs1)C(C(=O)NCc1ccc(OC)cc1)c1ccccc1` (stereo not given) gave LMNA splice mod -10%, HPGD inh -6%, ALDH1A1 inh 25µM*, HttQ103 aggreg -4%, HTT ATP protect -12%[10 µM] and KDM4E inh -1%.
Cc1cc(C)cc(OCC(=O)OCC(=O)N2CC(=O)Nc3ccccc32)c1 was read as LMNA splice mod 4%[46 µM], ALDH1A1 inh 9%, HttQ103 aggreg 12%, HTT ATP protect -9%[10 µM] and KDM4E inh -12%.
Screening CCCc1nnc(NC(=O)Cn2c(=O)oc3ccccc32)s1 returned LMNA splice mod -7%, HPGD inh 28µM*, ALDH1A1 inh 10µM*, HttQ103 aggreg 23%, HTT ATP protect 8%[10 µM] and KDM4E inh -3%.
`C=CCSc1nnc(NC(=O)c2cccc(S(=O)(=O)N(C)c3ccccc3)c2)s1` gave LMNA splice mod inconclusive, HPGD inh inconclusive, ALDH1A1 inh inconclusive, HttQ103 aggreg 10µM*, HTT ATP protect -18%[0.074 µM] and KDM4E inh inconclusive.
`CCc1ccc(NS(=O)(=O)c2ccc(C(=O)N(C)C)s2)cc1` gave LMNA splice mod 16%[46 µM].
Fc1cc(F)c(C2SCCN2C(=S)Nc2cccc(C(F)(F)F)c2)c(F)c1 (stereo not given) was read as ALDH1A1 inh 14µM*, HttQ103 aggreg 14%[9.22 µM], HTT ATP protect 14%[10 µM] and KDM4E inh -2%.
COC(=O)N1CCC2(CCCN(Cc3ccc(C#N)cc3)C2)CC1 was read as HPGD inh -5%, ALDH1A1 inh 10% and HTT ATP protect 17%.
`Cc1cc(C)cc(-n2cnc3cc(C(=O)O)ccc32)c1` gave LMNA splice mod 4%, HPGD inh 16µM*, ALDH1A1 inh -5%, HttQ103 aggreg -4%, HTT ATP protect -2% and KDM4E inh -7%.
O=C(OCn1ncc(Br)c(Br)c1=O)c1ccccc1Cl was read as LMNA splice mod inconclusive, HPGD inh inconclusive, ALDH1A1 inh 0.4µM*, HttQ103 aggreg inconclusive, HTT ATP protect -80% and KDM4E inh 4%.
Screening N#Cc1cccc(-c2nc(NCCN3CCOCC3)c3ccccc3n2)c1 returned LMNA splice mod inconclusive, ALDH1A1 inh 18µM* and HTT ATP protect -86%.
`Cc1occc1-c1nnc(SCC(N)=O)o1` gave ALDH1A1 inh -6%, HttQ103 aggreg 13%, HTT ATP protect -49% and KDM4E inh 0%.
CCCCCOc1ccc(CSC(=N)N)cc1[N+](=O)[O-] was read as LMNA splice mod inconclusive, HPGD inh 1%, ALDH1A1 inh -4%, HttQ103 aggreg 2%, HTT ATP protect -14% and KDM4E inh 1%.
`Cc1cc(C)c(C#N)c(SCCS(=O)(=O)Cc2ccc(Cl)cc2)n1` gave LMNA splice mod -1%, HPGD inh -17%, ALDH1A1 inh 5µM*, HttQ103 aggreg 2%, HTT ATP protect 3% and KDM4E inh 6%.
Screening CCOCCn1ccc2c(OCC(=O)Nc3cccc(F)c3)cccc2c1=O returned LMNA splice mod 6%[46 µM].
`COc1ccc(OC)c(C2/C(=C(\O)c3ccc(OC)c(Cl)c3)C(=O)C(=O)N2CCN(C)C)c1` (stereo not given) gave LMNA splice mod -2%, HPGD inh -22%, ALDH1A1 inh -7%, HttQ103 aggreg -11%, HTT ATP protect -36% and KDM4E inh -25%.
Screening Cc1ccc(NC(=O)c2cc(C(C)(C)C)nn2Cc2ccccc2)cc1 returned ALDH1A1 inh -5%, HttQ103 aggreg -17%[9.22 µM], HTT ATP protect -9%[10 µM] and KDM4E inh 3%.
For CC(=O)N1CCN(CC(=O)Nc2ccccc2Sc2ccc(Cl)cc2)CC1 the results were LMNA splice mod inconclusive, HPGD inh 7%, ALDH1A1 inh inconclusive, HttQ103 aggreg -2%, HTT ATP protect 28%[1.9 µM] and KDM4E inh -2%.
Cc1nc(-c2cccc(NS(=O)(=O)c3ccccc3)c2)cs1 was read as LMNA splice mod -1%, HPGD inh 14µM*, ALDH1A1 inh 14µM*, HttQ103 aggreg inconclusive, HTT ATP protect 15% and KDM4E inh -12%.
CCOC(=O)/C(=C\c1ccc(OC(F)F)cc1)C1=Nn2c(nnc2-c2ccc(Cl)cc2)SC1 was read as LMNA splice mod inconclusive, HPGD inh 14µM*, ALDH1A1 inh 14µM*, HttQ103 aggreg inconclusive and KDM4E inh -21%.
`CCOc1ccc(NC(=S)NC(C)c2cccs2)cc1` (stereo not given) gave LMNA splice mod 2%, HPGD inh -17%, ALDH1A1 inh -1%, HttQ103 aggreg -10%, HTT ATP protect -7%[0.074 µM] and KDM4E inh -1%.
For CCNC(=S)Nc1ccc(N(c2ccccc2)C(C)C)cc1 the results were LMNA splice mod inconclusive, HPGD inh -29%, ALDH1A1 inh inconclusive, HttQ103 aggreg inconclusive, HTT ATP protect -9% and KDM4E inh inconclusive.
Screening COc1cccc2c1OCC/C2=N\NC(=O)C(C)Oc1ccc([N+](=O)[O-])cc1 (stereo not given) returned LMNA splice mod inconclusive, ALDH1A1 inh inconclusive, HttQ103 aggreg -8%[9.22 µM], HTT ATP protect -1%[10 µM] and KDM4E inh -22%.
CCC1SC2=NC(C)=C(C(=O)OC)C(c3ccc(C)cc3)N2C1=O (stereo not given) was read as LMNA splice mod 6%, HPGD inh -24%, ALDH1A1 inh 14µM*, HttQ103 aggreg 14%, HTT ATP protect -2% and KDM4E inh -12%.
Screening S=c1[nH]nc(C2CCCCC2)n1Cc1ccccc1 returned LMNA splice mod inconclusive, ALDH1A1 inh inconclusive, HttQ103 aggreg 20%[9.22 µM], HTT ATP protect 0%[10 µM] and KDM4E inh inconclusive.
